# According to PubChem BioAssay (NCATS):
# Records with an inconclusive call do not appear. A call without a number means that no potency is given here. Calls of active or inactive are those of the source. Unless noted, calls come from the whole dose curve; as a rule, active = well fitted curve in the direction sought with a large enough effect; inconclusive = small, poorly fitted or top-dose-only effect, or another doubt; inactive = no such curve, though single readings can be large; an effect the other way counts as inactive or inconclusive.
# Columns and labels:
# [1] = Cytometric Cell-Based qHTS for Inhibitors of the mTORC1 Signaling Pathway in MEF (Tsc2-/-, p53-/-) Cells (AID 2660);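 note: percent of cells above a phospho-rpS6 to PI ratio cutoff in each well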
# Summary of the method: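 Cells are plated, treated with compound for 24 hrs at 37 degree Celsius, then fixed, blocked and immunostained for phospho-rpS6 Ser235/236. Propidium iodide counterstain follows. Per-well % positive cells is derived from the PI-normalized phospho-S6 signal.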
# [2] = High Content Imaging Cell-Based qHTS for Inhibitors of the mTORC1 Signaling Pathway in MEF (Tsc2-/-, p53-/-) Cells (AID 2666); conditions: at 38.3 µM (top of the series);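 note: percent of cells scored positive for phospho-rpS6 Ser235/236 immunostaining by imaging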
# Summary of the method: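 Read-out: % positive cells per well, with thresholds from highest- and lowest-signal wells, based on phospho-rpS6 (Ser235/236) intensity normalized to Hoechst nuclear stain. Cells: Tsc2-/-, p53-/- MEFs carrying empty vector; compound 24 hrs, 37 degree Celsius.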
# [3] = High Content Imaging Cell-Based qHTS for Inhibitors of the mTORC1 Signaling Pathway in MEF Cells (AID 2667);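 note: Tsc2-/- p53-/- MEFs stably re-expressing wild-type Tsc2 exposed 24 h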
# Summary of the method: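 MEF (Tsc2-/-, p53-/-, WT Tsc2 re-expressed); cpd 24 h, 37 °C; PFA fix; Alexa-488 anti-p-rpS6 Ser235/236, PI, Hoechst; IN Cell imaging; Hoechst/Alexa-488 intensity ratio; % active cells, thresholds set from rapamycin and DMSO wells.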
# [4] = Cytometry Cell-Based qHTS for Inhibitors of the mTORC1 Signaling Pathway in MEF cells (AID 2668);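 note: Tsc2-/- p53-/- mouse embryonic fibroblasts stably re-expressing wild-type Tsc2; percent cells positive for phospho-rpS6 Ser235/236 relative to propidium iodide stain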
# Summary of the method: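 In MEFs grown in DMEM + 10% FBS, a 24 hrs compound exposure preceded imaging of phospho-rpS6 Ser235/236 by laser-scanning cytometry.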
# [5] = target: DNA polymerase III PolC-type (Bacillus subtilis (strain 168)) (UniProt P13267); test: qHTS Validation Assay for the Inhibitors of DNA Replication in Gram-Positive Bacteria (AID 485295);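 note: reconstituted holoenzyme with PolC plus beta clamp SSB and primase; PicoGreen fluorescence of double-stranded DNA made on primed circular M13 template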
# Summary of the method: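 Inhibition of DNA synthesis by the reconstituted PolC holoenzyme, monitored through PicoGreen staining of dsDNA formed from ssM13Gori, dNTPs and NTPs, with compound preincubation and room-temperature reaction.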
# [6] = target: Tumor susceptibility gene 101 protein (Homo sapiens) (UniProt Q99816); test: qHTS Validation Assay for Iinhibitors of HIV-1 Budding by Blocking the Interaction of PTAP/TSG101 (AID 485342; calls by dose curve)
# Summary of the method: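 Compound wells held the Tsg101 binding domain (10 uM) and a FITC-conjugated PTAP peptide (50 nM) in buffer at pH 7.5 containing 0.15 M NaCl and 0.01% Tween 20; polarization was recorded after 20 min, r.t.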
# [7] = target: Thioredoxin reductase 1, cytoplasmic (Rattus norvegicus) (UniProt O89049); test: qHTS Assay for Substrates of Mammalian Selenoprotein Thioredoxin Reductase 1 (TrxR1) (AID 488772);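 note: NADPH fluorescence in the first read after selenite addition and not the 8 min delta; a drop in NADPH fluorescence below the no-compound background marks a TrxR1 substrate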
# Summary of the method: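 Quantitative HTS in Tris-HCl buffer at pH 7.5 with EDTA and Tween-20, using rat TrxR1, 400 uM NADPH and 400 uM selenite (final). A fall in initial NADPH fluorescence relative to background marked substrate behaviour.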
# [8] = target: Thioredoxin reductase 1, cytoplasmic (Rattus norvegicus) (UniProt O89049); test: qHTS Assay for Inhibitors of Mammalian Selenoprotein Thioredoxin Reductase 1 (TrxR1) (AID 488773); conditions: Potency: inhibition;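 note: drop in NADPH fluorescence over an 8 min run after selenite addition; nearly all actives have a fitted effect of over 40% in size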
# Summary of the method: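 Steps: enzyme (90 nM) plus NADPH (400 uM final), 5 min at ~22 deg C; compound added, 15 min; selenite (400 uM final) added; fluorescence followed for 8 min. Concentration-response curves derived from the normalized delta values.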
# [9] = target: Flap endonuclease 1 (Homo sapiens) (UniProt P39748); test: qHTS Validation Assay for the Inhibitors of Human Flap endonuclease 1 (FEN1) (AID 488816)
# Summary of the method: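 FEN1, dispensed as a 10 nM reagent, was preincubated with pin-transferred compounds for 15 min at room temperature before substrate was added (50 nM final). Plates were read at 0 and 15 min, and a four-parameter Hill equation was fitted to the concentration-response data.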
# [10] = target: M-phase phosphoprotein 8 (Homo sapiens) (UniProt Q99549); test: qHTS Validation Assay for Inhibitors for MPP8 Chromodomain Interactions with Methylated Histone Tails (AID 488949);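 note: 50 nM MPP8 with 50 nM peptide preformed then compounds added for 30 min; AlphaScreen signal from MPP8 chromodomain bound to biotinylated H3K9me3 peptide; top concentration of the series differs between compounds; nearly all actives have a fitted effect of over 55% in size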
# Summary of the method: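 Chemiluminescent proximity assay: histidine-tag capture via nickel acceptor beads, biotin peptide via streptavidin donor beads. Protein and peptide each at 50 nM, pH 7.4, with 30 min incubations at room temperature for complex formation, compound exposure and bead binding.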
# [11] = target: Chromobox protein homolog 1 (Homo sapiens) (UniProt P83916); test: qHTS Validation Assay for Inhibitors of HP1-beta Chromodomain Interactions with Methylated Histone Tails (AID 488953);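 note: loss of AlphaScreen luminescence from HP1-beta binding biotinylated H3K9me3 peptide; nearly all actives have a fitted effect of over 50% in size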
# Summary of the method: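 HP1-beta (50 nM) was preincubated 30 min at room temperature with biotinylated H3(1-18)K9me3 peptide (50 nM) in PBS pH 7.4, 0.01% Tween-20, then with compounds 30 min. AlphaScreen signal was read after streptavidin donor/nickel chelate acceptor beads (10 ug/mL final).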
# [12] = target: Methanococcus maripaludis chaperonin (MmCpn) (UniProt Q6LX38); test: High-Throughput Screening for Modulators of Cytosolic Chaperonin Activity: MmCpn Primary Screen (AID 488978)
# Summary of the method: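 HTRF readout (320 nm excitation, 590/665 nm emission) of ADP generated by 50 nM MmCpn hydrolysing 30 uM ATP during 10 min at 37C; compound preincubated 5 min RT.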
# [13] = target: D(1A) dopamine receptor (Homo sapiens) (UniProt P21728); test: HTS Assay for Allosteric Agonists of the Human D1 Dopamine Receptor: Primary Screen for Agonists (AID 488981)
# Summary of the method: (§1)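 Tetracycline-induced HEK293 T-REx cells force-coupled to calcium signalling were incubated overnight at 30 C and dye-loaded at room temperature. Calcium flux over 180 s after compound addition flagged agonists; a further 180 s read after EC20 dopamine flagged potentiators.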
# [14] = target: D(1A) dopamine receptor (Homo sapiens) (UniProt P21728); test: HTS Assay for Allosteric Agonists of the Human D1 Dopamine Receptor: Primary Screen for Potentiators (AID 488982)
# Summary of the method: as §1
# [15] = target: D(1A) dopamine receptor (Homo sapiens) (UniProt P21728); test: HTS Assay for Allosteric Agonists of the Human D1 Dopamine Receptor: Primary Screen for Antagonists (AID 488983);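 note: calcium flux response to an EC80 dopamine challenge measured with no-wash dye; nearly all actives have a fitted effect of over 65% in size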
# Summary of the method: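 Tetracycline-induced HEK293 T-REx cells expressing force-coupled D1 were plated overnight at 30 C, dye-loaded for calcium, and read kinetically. Compounds were pinned in, then an EC80 dopamine challenge followed after 180 s to reveal antagonism.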
# [16] = Validation screen for small molecules that induce genotoxicity in human embryonic kidney (HEK293T) cells expressing luciferase-tagged ELG1 (AID 493106)
# Summary of the method: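 HEK293T cells expressing luciferase-tagged ELG1 were exposed to compound or DMSO vehicle for 16 hr at 37 °C, 5% CO2. Genotoxic stress raises ELG1 levels, so increased luciferase signal after ONE-Glo addition and 30 min at room temperature marks hits.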
# [17] = target: ATPase family AAA domain-containing protein 5 (Homo sapiens) (UniProt Q96QE3); test: Validation screen for small molecules that inhibit ELG1-dependent DNA repair in human embryonic kidney (HEK293T) cells expressing luciferase-tagged ELG1 (AID 493107);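 note: cells co-treated with the DNA-damaging agent 5-fluorouridine alongside compound; inhibitors lower the ELG1-luciferase luminescence signal; nearly all actives have a fitted effect of over 70% in size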
# Summary of the method: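 HEK293T cells expressing luciferase-tagged ELG1 were co-treated with 5-fluorouridine and compound or DMSO for 16 hr at 37 °C, 5% CO2. Luciferase activity was then read with ONE-Glo after 30 min at room temperature; suppressed signal indicates blocked ELG1 function.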
# [18] = Nrf2 qHTS screen for inhibitors: Validation (AID 493153; active = well fitted inhibition curve with a large enough effect in the main read-out, with a control signal flat, not every such curve was filed as active); conditions: viability change: measured here: cytotoxicity max response
# Summary of the method: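 A549 cells carrying an ARE-driven firefly luciferase reporter, in 5% FBS OPTI-MEM, were treated with compounds in concentration-response for 18-24 h at 37°C. Viability was read by CellTiter-Fluor fluorescence, then Nrf2 activity by luciferase luminescence.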
# [19] = target: Peptidyl-prolyl cis-trans isomerase NIMA-interacting 1 (Homo sapiens) (UniProt Q13526); test: qHTS Validation Assay to Find Inhibitors of Pin1 (AID 504536; active = well fitted inhibition curve with a large enough effect in the polarisation, with a control signal flat, not every such curve was filed as active; the % refers to the polarisation)
# Summary of the method: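 Fluorescence polarization competition: compounds (titration) displace HiFluor-488-labeled Pin1-1b peptide from Pin1 (0.3 uM final) in pH 7.5 HEPES buffer with DTT, 10 min at room temperature; %Activity normalized to no-enzyme wells, curves fitted.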
# [20] = target: Phosphoglycerate kinase, glycosomal (Trypanosoma brucei brucei) (UniProt P07378); test: qHTS Validation Assay to Find Inhibitors of Phosphoglycerate Kinase (AID 504547)
# Summary of the method: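 Substrate/PGK mix plus compound; reaction started with GAPDH (100nM final) to form 1,3-BPG; 60 min RT; Kinase-Glo Plus 10 min; luminescence. TEA 100mM pH 7.6, MgCl2 5mM, Tween-20 0.01%.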
# [21] = target: phosphoglycerate mutase (Leishmania major) (UniProt Q4Q090); test: qHTS Validation Assay to Find Inhibitors of Phosphoglycerate Mutase (AID 504548)
# Summary of the method: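 Luminescent end-point read-out via Kinase-GloPlus after a 10-minute development. Reaction: 1.25nM Leishmania major PGAM with substrate and compound, 45 minutes at room temperature in TEA buffer (pH 7.6) with MgCl2 and Tween-20.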
# [22] = target: Ubiquitin carboxyl-terminal hydrolase 1 (Homo sapiens) (UniProt O94782); test: Inhibitors of USP1/UAF1: Pilot qHTS (AID 504865);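 note: rhodamine fluorescence freed from ubiquitin-rhodamine substrate followed over time; top concentration of the series differs between compounds; nearly all actives have a fitted effect of over 35% in size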
# Summary of the method: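 Enzyme-free wells gave the negative control, while test wells held 1nM USP1/UAF1 preincubated with compound for 15 min at room temperature. Ub-Rho at 150nM final started the reaction, and fluorescence at 480/540 nm was recorded kinetically.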
# [23] = qHTS for Inhibitors of ATXN expression: Validation (AID 588378); note: nearly all actives have a fitted effect of over 75% in size
# Summary of the method: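 After a 2 h attachment and 24 h compound incubation, HEK293-ATXN2-FFLuc wells are read for fluorescence at 405 nm excitation/525 nm emission as a viability measure, then for Bright-Glo luminescence reflecting ATXN2 expression.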
# [24] = target: Glutaminase kidney isoform, mitochondrial (Homo sapiens) (UniProt O94925); test: qHTS for Inhibitors of Glutaminase (GLS): LOPAC Validation (AID 624146);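 note: glutamate product detected by oxidase and peroxidase coupled Amplex red fluorescence gain; nearly all actives have a fitted effect of over 60% in size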
# Summary of the method: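 Compounds were pin-transferred onto hKGA, after which L-glutamine (1 mM solution) and a detection mix of glutamate oxidase, HRP and Amplex Red were added. Initial and 30 min RT fluorescence reads were collected.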
# [25] = target: Glucagon-like peptide 1 receptor (Homo sapiens) (UniProt P43220); test: qHTS of GLP-1 Receptor Agonists: LOPAC Validation (AID 624148);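 note: higher luminescence signal means agonism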
# Summary of the method: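 HEK293 cells stably co-expressing a cAMP-responsive luciferase reporter and a hypersensitive GLP-1R were plated 12 h at 37 °C and exposed to compounds for 4-6 hr at 37 °C, 5% CO2. Luminescence was read 12 min after adding detection reagent.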
# [26] = qHTS of Nrf2 Activators: LOPAC Validation (AID 624149)
# Summary of the method: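 AREc32 cells carrying an ARE-driven firefly luciferase were grown overnight in OPTI-MEM with 5% FBS, then exposed to compounds for 24 hr at 37 deg C. Luciferase signal was read after 30 min with Steady-Glo at RT.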
# Sequence of D(1A) dopamine receptor (Homo sapiens) (P21728 whole entry, looked up): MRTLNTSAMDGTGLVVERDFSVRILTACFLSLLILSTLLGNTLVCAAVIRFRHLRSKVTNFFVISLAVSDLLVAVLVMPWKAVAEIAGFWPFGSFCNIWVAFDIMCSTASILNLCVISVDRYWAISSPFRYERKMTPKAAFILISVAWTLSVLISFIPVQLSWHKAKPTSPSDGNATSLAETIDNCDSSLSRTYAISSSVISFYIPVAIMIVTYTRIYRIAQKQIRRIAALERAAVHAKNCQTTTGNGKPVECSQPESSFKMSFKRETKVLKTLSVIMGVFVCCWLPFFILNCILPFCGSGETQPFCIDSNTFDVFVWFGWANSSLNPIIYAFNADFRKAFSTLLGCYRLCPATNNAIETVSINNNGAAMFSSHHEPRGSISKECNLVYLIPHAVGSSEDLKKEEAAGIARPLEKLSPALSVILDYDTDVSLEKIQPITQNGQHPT
# Sequence of Thioredoxin reductase 1, cytoplasmic (Rattus norvegicus) (O89049 whole entry, looked up): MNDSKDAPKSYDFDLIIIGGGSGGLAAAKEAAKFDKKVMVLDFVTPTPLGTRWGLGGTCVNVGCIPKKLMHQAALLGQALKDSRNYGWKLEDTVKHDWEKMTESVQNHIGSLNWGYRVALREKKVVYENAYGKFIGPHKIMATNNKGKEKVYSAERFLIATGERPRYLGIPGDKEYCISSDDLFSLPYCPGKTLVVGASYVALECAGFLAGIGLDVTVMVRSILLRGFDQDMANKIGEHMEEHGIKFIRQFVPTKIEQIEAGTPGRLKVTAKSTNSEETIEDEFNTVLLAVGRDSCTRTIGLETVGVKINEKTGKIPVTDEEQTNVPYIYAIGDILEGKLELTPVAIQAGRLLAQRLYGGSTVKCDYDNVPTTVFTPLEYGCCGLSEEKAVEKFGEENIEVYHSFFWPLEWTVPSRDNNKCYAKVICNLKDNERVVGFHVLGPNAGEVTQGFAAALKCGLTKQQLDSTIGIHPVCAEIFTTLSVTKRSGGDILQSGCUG
# Sequence of Glutaminase kidney isoform, mitochondrial (Homo sapiens) (O94925 whole entry, looked up, canonical isoform): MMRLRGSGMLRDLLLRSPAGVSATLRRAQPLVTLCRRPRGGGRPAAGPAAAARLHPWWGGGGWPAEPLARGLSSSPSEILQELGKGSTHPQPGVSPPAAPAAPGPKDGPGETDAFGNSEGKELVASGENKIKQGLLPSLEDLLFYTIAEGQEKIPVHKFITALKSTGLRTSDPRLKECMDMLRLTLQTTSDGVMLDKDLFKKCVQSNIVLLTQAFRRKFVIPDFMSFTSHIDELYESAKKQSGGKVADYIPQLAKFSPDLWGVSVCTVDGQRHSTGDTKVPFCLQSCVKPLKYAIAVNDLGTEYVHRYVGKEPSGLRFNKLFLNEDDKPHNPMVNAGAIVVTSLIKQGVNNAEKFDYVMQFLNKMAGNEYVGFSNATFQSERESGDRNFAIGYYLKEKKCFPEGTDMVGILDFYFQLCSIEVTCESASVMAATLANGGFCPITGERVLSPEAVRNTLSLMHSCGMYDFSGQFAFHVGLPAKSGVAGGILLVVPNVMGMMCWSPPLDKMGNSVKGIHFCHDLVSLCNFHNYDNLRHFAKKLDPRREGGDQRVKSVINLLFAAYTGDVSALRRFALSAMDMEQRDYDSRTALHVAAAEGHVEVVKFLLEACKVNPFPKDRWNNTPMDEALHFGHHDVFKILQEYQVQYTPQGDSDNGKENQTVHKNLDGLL
# Sequence of DNA polymerase III PolC-type (Bacillus subtilis (strain 168)) (P13267 whole entry, looked up): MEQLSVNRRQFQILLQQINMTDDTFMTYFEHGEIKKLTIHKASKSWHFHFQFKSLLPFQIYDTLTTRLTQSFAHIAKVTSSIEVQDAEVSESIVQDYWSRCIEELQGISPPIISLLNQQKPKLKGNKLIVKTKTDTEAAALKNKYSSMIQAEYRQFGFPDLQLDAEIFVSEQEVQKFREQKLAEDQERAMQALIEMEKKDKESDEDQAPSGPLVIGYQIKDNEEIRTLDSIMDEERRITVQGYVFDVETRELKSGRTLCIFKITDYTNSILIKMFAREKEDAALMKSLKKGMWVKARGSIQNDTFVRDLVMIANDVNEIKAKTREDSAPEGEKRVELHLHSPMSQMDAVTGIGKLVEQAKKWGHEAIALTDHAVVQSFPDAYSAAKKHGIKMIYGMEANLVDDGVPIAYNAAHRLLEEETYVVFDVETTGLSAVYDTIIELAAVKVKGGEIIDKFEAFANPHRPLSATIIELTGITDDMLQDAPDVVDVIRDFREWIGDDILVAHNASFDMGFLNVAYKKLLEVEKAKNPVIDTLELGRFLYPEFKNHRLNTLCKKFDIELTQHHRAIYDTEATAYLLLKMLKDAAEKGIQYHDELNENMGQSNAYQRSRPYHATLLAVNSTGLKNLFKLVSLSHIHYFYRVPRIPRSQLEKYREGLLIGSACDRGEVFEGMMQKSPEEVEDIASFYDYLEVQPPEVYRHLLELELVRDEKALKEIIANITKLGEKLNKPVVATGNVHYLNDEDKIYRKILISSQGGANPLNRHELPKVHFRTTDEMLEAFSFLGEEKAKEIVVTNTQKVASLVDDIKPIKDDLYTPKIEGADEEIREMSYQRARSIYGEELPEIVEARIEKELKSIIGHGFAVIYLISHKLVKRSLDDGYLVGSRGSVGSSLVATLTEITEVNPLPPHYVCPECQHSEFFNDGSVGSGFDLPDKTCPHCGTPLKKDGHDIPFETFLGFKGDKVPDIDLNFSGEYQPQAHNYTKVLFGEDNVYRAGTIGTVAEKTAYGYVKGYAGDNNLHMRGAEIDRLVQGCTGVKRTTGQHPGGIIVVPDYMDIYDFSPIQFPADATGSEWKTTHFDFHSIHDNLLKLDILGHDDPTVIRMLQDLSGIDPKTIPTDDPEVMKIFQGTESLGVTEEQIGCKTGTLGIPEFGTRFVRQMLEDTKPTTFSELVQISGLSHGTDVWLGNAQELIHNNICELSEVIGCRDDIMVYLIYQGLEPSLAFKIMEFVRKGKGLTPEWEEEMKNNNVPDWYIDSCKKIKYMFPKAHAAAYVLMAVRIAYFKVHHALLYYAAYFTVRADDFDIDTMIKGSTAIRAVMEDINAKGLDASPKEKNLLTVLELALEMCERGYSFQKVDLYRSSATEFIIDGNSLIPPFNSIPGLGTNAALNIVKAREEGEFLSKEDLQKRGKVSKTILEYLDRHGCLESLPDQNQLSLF
# Sequence of Glucagon-like peptide 1 receptor (Homo sapiens) (P43220 whole entry, looked up): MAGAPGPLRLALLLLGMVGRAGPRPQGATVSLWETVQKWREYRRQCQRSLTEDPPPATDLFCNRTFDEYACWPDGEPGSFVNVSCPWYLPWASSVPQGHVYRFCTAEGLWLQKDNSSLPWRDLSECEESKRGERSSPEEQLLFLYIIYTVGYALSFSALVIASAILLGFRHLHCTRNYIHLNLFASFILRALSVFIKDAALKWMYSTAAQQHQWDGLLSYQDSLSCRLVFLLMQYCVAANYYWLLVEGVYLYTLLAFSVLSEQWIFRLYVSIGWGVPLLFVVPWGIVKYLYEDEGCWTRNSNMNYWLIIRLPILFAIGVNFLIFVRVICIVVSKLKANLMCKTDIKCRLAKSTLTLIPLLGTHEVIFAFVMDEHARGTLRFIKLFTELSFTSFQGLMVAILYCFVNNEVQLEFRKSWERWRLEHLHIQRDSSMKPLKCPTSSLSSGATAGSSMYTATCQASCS
# Sequence of phosphoglycerate mutase (Leishmania major) (Q4Q090 1-553): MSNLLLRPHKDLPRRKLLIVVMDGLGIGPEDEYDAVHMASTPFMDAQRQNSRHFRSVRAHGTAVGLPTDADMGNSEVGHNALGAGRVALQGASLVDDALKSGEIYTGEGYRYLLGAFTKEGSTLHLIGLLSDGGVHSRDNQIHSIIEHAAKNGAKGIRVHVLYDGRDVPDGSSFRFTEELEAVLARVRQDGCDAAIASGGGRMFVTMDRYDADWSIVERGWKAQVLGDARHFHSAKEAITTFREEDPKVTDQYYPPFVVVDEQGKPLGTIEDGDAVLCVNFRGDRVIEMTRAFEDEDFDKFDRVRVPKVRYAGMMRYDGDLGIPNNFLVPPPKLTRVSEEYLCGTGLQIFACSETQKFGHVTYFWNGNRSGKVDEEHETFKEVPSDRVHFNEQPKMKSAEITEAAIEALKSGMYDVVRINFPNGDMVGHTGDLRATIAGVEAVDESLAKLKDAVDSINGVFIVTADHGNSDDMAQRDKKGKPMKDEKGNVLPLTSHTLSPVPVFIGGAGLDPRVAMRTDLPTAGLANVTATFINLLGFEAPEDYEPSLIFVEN
# Sequence of Flap endonuclease 1 (Homo sapiens) (P39748 whole entry, looked up): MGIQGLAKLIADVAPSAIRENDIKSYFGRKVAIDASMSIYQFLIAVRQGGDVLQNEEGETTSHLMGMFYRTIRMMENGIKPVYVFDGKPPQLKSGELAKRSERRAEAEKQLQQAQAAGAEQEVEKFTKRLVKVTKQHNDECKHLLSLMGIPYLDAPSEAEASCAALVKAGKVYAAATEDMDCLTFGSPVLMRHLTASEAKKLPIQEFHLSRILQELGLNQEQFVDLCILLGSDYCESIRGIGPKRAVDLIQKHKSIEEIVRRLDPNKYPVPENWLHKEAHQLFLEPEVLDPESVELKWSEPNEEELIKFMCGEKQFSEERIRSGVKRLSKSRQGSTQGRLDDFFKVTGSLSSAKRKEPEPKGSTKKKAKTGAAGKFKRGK
# Sequence of Tumor susceptibility gene 101 protein (Homo sapiens) (Q99816 whole entry, looked up, the tested form may be a part): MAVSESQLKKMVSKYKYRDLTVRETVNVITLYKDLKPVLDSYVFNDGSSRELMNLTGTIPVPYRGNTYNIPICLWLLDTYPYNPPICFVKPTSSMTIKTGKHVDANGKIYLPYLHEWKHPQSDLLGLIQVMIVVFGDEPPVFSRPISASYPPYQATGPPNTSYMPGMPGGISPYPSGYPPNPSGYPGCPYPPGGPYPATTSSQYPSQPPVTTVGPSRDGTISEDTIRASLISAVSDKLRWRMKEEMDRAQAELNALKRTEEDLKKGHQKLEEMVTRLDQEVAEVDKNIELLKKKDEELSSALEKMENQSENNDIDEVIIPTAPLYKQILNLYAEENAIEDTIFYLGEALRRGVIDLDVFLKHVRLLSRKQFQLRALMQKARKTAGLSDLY
# Sequence of Chromobox protein homolog 1 (Homo sapiens) (P83916 whole entry, looked up): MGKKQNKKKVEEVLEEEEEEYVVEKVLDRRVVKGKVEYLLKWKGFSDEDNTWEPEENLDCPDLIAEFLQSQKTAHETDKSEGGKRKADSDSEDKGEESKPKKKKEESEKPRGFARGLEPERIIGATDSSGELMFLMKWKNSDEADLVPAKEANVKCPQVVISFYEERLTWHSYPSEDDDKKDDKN
structure (smiles),measurement,setting,value
CN1C2CCCC1CC(NC(=O)c1nn(C)c3ccccc13)C2 (configuration not stated),outcome,[1],inactive
same,outcome,[2],inactive
same,Potency,[3],inactive
same,Potency,[4],inactive
same,Potency,[5],inactive
same,outcome,[6],inactive
same,outcome,[7],inactive
same,Potency,[8],inactive
same,Potency,[9],inactive
same,Potency,[10],inactive
same,Potency,[11],inactive
same,outcome,[12],inactive
same,outcome,[13],inactive
same,outcome,[14],inactive
same,outcome,[15],inactive
same,Potency,[16],inactive
same,Potency,[17],inactive
same,outcome,[18],inactive
same,viability change,[18],0.0672%
same,Potency,[19],inactive
same,Potency,[20],inactive
same,outcome,[21],inactive
same,Potency,[22],inactive
same,Potency,[23],inactive
same,Potency,[24],inactive
same,outcome,[25],inactive
same,outcome,[26],inactive
